Source: PubChem (National Center for Advancing Translational Sciences (NCATS))
This is a sample that favours compounds with a hit; in the whole collection about 7.6% have one here.
Gal4-VP16 FLuc = counter-screen for ROR gamma inhibitors: Gal4-VP16 reporter; AID 2546; Potency, µM (series often up to 53.6 µM), inactives show at the top dose activity, negative = inhibition, usual class: inhibitors; actives 3.5% (n = 310,000); Drosophila S2 Gal4-VP16 UAS-luciferase, luminescence, 20 h;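 also: Gal4-VP16 expression switched on by copper sulfate through the metallothionein promoter; potency is read from the fitted curve at half-maximal effect; % is scaled to controls: 0 for no effect and ±100 for the full control effect; nearly all actives have a fitted effect of over 50% in size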
BRCA1 expr act = activators of BRCA1 expression. actives 1.1% (n = 380,000). MCF7-BRCA1-FFLuc reporter, luminescence, 48 h; response scale: scaled: vehicle 0%, 10 µM genistein 100%. Potency, µM (top dose mostly 46.1 µM), for the others: at the highest dose activation, most hits filed as activators; also: potency is read from the fitted curve at half-maximal effect; nearly all actives have a fitted effect of over 80% in size
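MCF7 cells carrying a BRCA1-firefly luciferase reporter (2000 cells/well, phenol-red free MEM) were attached for 2 h at 37 °C, then given compounds for 48 h. Luminescence was read 15 min after luciferase reagent; activity normalized to genistein (10 microM) and DMSO.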
p53 reactivation = re-activators of mutant p53. Potency, µM (series often up to 92.2 µM), without a hit: at the highest dose activity change, positive = activation, usual class: activators. H1299 p53-A138V BP100-luciferase reporter, luminescence, 24 h. actives 0.063% (n = 320,000); also: potency is read from the fitted curve at half-maximal effect; % of control where 0% means no effect; nearly all actives have a fitted effect of over 45% in size
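p53-null H1299 cells stably carrying temperature-sensitive p53-A138V and a BP100-luciferase reporter were pinned with compounds (4-point, 1:5 series) and held 24 hrs at 37 deg C. Luminescence was read 10 min after detection reagent.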
Giardia killer = kills Giardia lamblia; Giardia lamblia trophozoite viability; activity change, % at 7.66 µM, hits read low; actives 0.15% (n = 340,000); AID 540267; in the data active = activity change below about -80%; inconclusive = between about -30% and that limit;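 also: parasites exposed to compound for two days anaerobically before the ATP read; % is scaled to controls: 0 for no effect and ±100 for the full control effect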
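Viability, read as ATP luminescence: trophozoites at 100 cells/well, compound added, 48 hrs anaerobic at 37 deg C, then 15-30 min room-temperature development before reading.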
RORgamma inh = blocks mouse ROR gamma transcriptional activity. P51450. Drosophila S2 Gal4-RORgamma UAS-luciferase reporter, 20 h. Potency, µM (doses to about 53.6 µM), for inactives: at the highest dose activity change, negative = inhibition, actives largely listed as inhibitors. actives 5.4% (n = 310,000). AID 2551; also: potency is read from the fitted curve at half-maximal effect; % is scaled to controls: 0 for no effect and ±100 for the full control effect; nearly all actives have a fitted effect of over 60% in size
Target sequence (P51450 whole entry, looked up, the tested form may be a part): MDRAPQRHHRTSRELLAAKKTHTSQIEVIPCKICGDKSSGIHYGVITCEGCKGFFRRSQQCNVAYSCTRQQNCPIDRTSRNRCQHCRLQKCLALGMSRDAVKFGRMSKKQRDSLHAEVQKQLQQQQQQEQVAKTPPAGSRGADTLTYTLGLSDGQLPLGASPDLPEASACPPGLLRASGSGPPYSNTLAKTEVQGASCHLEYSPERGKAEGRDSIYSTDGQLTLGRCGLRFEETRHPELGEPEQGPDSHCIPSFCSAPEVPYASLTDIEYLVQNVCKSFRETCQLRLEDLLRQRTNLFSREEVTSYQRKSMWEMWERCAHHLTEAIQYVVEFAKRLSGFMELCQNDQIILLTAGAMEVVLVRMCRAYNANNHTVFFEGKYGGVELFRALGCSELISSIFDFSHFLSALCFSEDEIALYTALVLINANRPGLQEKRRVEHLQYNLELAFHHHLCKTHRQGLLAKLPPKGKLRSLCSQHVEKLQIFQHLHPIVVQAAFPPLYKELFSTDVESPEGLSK
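In this cell-based reporter format, copper sulfate (700 uM final) drives Gal4–ROR gamma fusion expression from a metallothionein promoter in Drosophila Schneider cells; compounds preincubated 1 hr, reporter read after 20 hr at ambient temperature.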
ELG1 DNA repair = ELG1-dependent DNA repair inhibition; HEK293T ELG1-luciferase reporter, luminescence, 16 h; DNA damage induced by 5-fluorouridine; Potency, µM (highest dose often 46.1 µM), for the others: at the top dose activity change, negative = inhibition, hits mostly inhibitors; actives 2.3% (n = 330,000); AID 504467; also: potency is read from the fitted curve at half-maximal effect; % is scaled to controls: 0 for no effect and ±100 for the full control effect; nearly all actives have a fitted effect of over 55% in size
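In this reporter screen, reduction of luminescence relative to DMSO vehicle indicated activity. Compounds and 5-fluorouridine were added together to 2,000 cells per well, incubated for 16 hr at 37 °C, then developed with ONE-Glo.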
Starred values were filed as active, the others as inactive; ? = inconclusive; . = no result shown; [ ] = remark or other dose. Unless noted, calls follow the shape of the dose curve; as a rule, active = well fitted curve in the direction sought with a large enough effect; inconclusive = small, poorly fitted or top-dose-only effect, or another doubt; inactive = no such curve, though single readings can be large; an effect the other way counts as inactive or inconclusive.

SMILES | Gal4-VP16 FLuc | BRCA1 expr act | p53 reactivation | Giardia killer | RORgamma inh | ELG1 DNA repair
Cc1nc2ccccc2c2oc(C(=O)Nc3ccc4c(c3)OCCO4)cc12 | 10% | 3% | 4% | 30 | 2% | 21µM*
C=CCNC(=S)NNC(=O)c1ccc(Br)cc1 | ? | 3% | 1% | 15 | -25% | 13%
O=C(NCc1ccccn1)c1ccccc1-c1ccccc1 | -1% | -1% | -1% | 4 | -10% | -13%
C/C(=N\NC(=O)CCc1ccccc1)C1C(=O)c2ccccc2C1=O | 2µM* | -78% | 4% | -21 | 0.56µM* | ?
CCCn1c(N)c(N(CCOC)C(=O)CSc2ccccc2)c(=O)[nH]c1=O | . | 27% | 0% | -11 | . | ?
Cc1ccccc1NC(=S)N/N=C1\CC(C)(C)Oc2ccc(O)cc21 | -8% | -15% | -4% | -3 | ? | ?
Oc1ccccc1C=NNC(=S)NN=Cc1ccccc1O | . | -58% | . | -2 | . | .
COc1ccccc1NC(=O)COC(=O)c1ccc([N+](=O)[O-])s1 | -4% | 1% | 0% | 6 | ? | 6%
COc1ccc(OC)c(/C=N/NC(=O)c2cc3c(OC)c(OC)ccc3[nH]2)c1 | -6% | -18% | -3% | -15 | 24% | ?
Cc1cc(SCC(=O)N/N=C/c2cccnc2)nc2c(C)cccc12 | -10% | -11% | 0% | -27 | -19% | -13%
Cc1ccc(S(=O)(=O)CCC(=O)OCc2nnc(-c3ccccc3Br)o2)cc1 | . | 10% | 0% | -6 | . | 18%
Cc1ccc(C(=O)COC(=O)c2ccc3c(c2)C(=O)N(c2cccc4ncccc24)C3=O)cc1C | 16µM* | -9% | 0% | -20 | ? | 0%
CCC(=O)Oc1ccc(C(=O)Nc2cccc(NC(=O)c3ccco3)c2)cc1 | 3% | -38% | -1% | 7 | 28% | -2%
Cc1c(-c2ccccc2)[nH]n2c(=O)c3c(nc12)CCCC3 | ? | 3.2µM* | ? | 1 | 12% | ?
Cc1ccc(C)c(NC(=O)COC(=O)c2c(C)nn(-c3ccccc3)c2C)c1 | . | 1% | -2% | -10 | . | ?
Clc1ccc(-n2nnnc2SCc2c(-c3ccccc3)nc3sccn23)cc1 | 6.3µM* | -11% | 7% | 1 | ? | ?
Cn1c(=O)c2cc(NC(=S)NCc3ccccc3F)ccc2n1Cc1ccccc1 | . | 3% | . | . | . | .
CCOC(=O)c1sc(=NC(=O)COc2ccccc2)n(C)c1C | 5% | 55% | 20% | -6 | 27% | ?
O=C1C2C3C=CC(CNS(=O)(=O)c4ccccc4[N+](=O)[O-])(O3)C2C(=O)N1c1ccccc1 (configuration not stated) | 11µM* | -32% | 3% | -19 | ? | -19%
COc1cccc(C(=O)NCCS(=O)(=O)N(C)C2CCCCC2)c1 | . | 4% | 3% | -20 | . | 2%
COC(=O)c1ccc(COc2cccc3c2CCN(Cc2ccccc2)C3=O)o1 | -11% | -37% | -32% | 6 | 130% | 23µM*
S=c1[nH]nc(Cc2ccc(Cl)cc2)n1-c1ccc2c(c1)OCCO2 | -21% | -9% | -3% | ? | 2.8µM* | 3%
Fc1ccc(-n2c(Cc3cccs3)n[nH]c2=S)cc1Cl | -6% | -14% | -3% | 2 | 14µM* | -1%
CC(=O)N1CCC2(CC1)C/C(=N\NC(=S)Nc1ccc(C)cc1)c1cc(O)ccc1O2 | ? | -8% | -3% | 12 | 10µM* | -8%
O=S(=O)(c1ccccc1)N1CCC(O)(CSc2ccccc2)CC1 | -1% | -44% | 4% | -12 | 19% | 8.2µM*
SMILES | Gal4-VP16 FLuc | BRCA1 expr act | p53 reactivation | Giardia killer | RORgamma inh | ELG1 DNA repair
CC(=O)N(C(C)=O)c1cccc(N(Cc2ccccc2)Cc2ccccc2)c1 | . | -83% | . | 5 | . | .
CCC1(c2ccc(Cl)cc2)NC(=S)N(c2ccc(C)cc2)N1 (configuration not stated) | 1% | -22% | ? | -7 | 1.8µM* | ?
CS(=O)(=O)N1N=C(c2ccco2)CC1c1ccco1 (configuration not stated) | ? | 32% | . | 22 | 25% | 8%
COc1ccc2oc(=O)c(C(=O)NC(C)c3ccccc3)cc2c1 (configuration not stated) | 4% | -3% | . | 5 | -22% | ?
Cc1cc(C(=O)COC(=O)c2ccc(Cl)c(S(N)(=O)=O)c2)c(C)n1C1CC1 | . | 11µM* | ? | -5 | . | ?
CCOc1cc(-n2ncc(C#N)c2N)nc(SC)n1 | -11% | 13%[1.84 µM] | -3% | -6 | 9% | -3%
O=C(Nc1ccc(CN2CCCCC2)cc1)Nc1ccccc1Cl | 5% | 7.1µM* | -5% | 6 | -10% | ?
COc1cccc(NC(=S)N(CCN(C)C)Cc2cccs2)c1 | 8% | -6% | -4% | 10 | -25% | 4%
CC(C)(C)CC(C)(C)NC(=S)Nc1ccc2nc(-c3ccccn3)c(-c3ccccn3)nc2c1 | ? | -40% | -2% | 3 | 7.1µM* | ?
Cc1nn(-c2ccccn2)c(N)c1N=O | ? | 9% | 1% | -6 | 11µM* | 0%
O=C(N/N=C/c1cc(O)ccc1[N+](=O)[O-])c1ccc2c(c1)OCCO2 | 8.9µM* | 80% | 0% | -19 | 10µM* | ?
COc1cccc(C(=O)Nc2nnc(SCC(=O)Nc3ccc(NC(C)=O)cc3)s2)c1 | ? | 40% | 29% | ? | 11µM* | ?
S=C(Nc1ccc(Oc2ccc(NC(=S)NC3CCCCC3)cc2)cc1)NC1CCCCC1 | ? | -23% | 16% | -18 | 1µM* | 1%
O=C(O)c1ccc2cccnc2c1O | -20% | 0% | -2% | 1 | 14µM* | -5%
O=C(CC1Sc2ncnn2C1=O)Nc1ccc(Br)cc1 (configuration not stated) | 25µM* | 11% | -3% | -7 | ? | 5%
